High-throughput results deposited in PubChem by several laboratories.
Compounds with a hit are over-represented: about 1.9% of the library has one in this group of screens.
FAK blocker = inhibitors of human focal adhesion kinase. inhibition, %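 (tested at 7 µM)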. biochemical FAK kinase activity assay. Q05397. 97,000 compounds, 0.84% hits; in the data active = inhibition above about 19%;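 note: 0% = DMSO and 100% = reference compound high control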
sdo1 growth = compounds rescuing growth of sdo1-depleted yeast, bone marrow failure model; z-score at 10 µM; 140,000 compounds, 0.21% hits; AID 817; S. cerevisiae sdo1-depleted JHY4D growth rescue, OD600 30 h; hits give high values; pdr5 snq2 efflux-pump mutant strain;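 active = z-score above 3 at both the 24 hr and the 30 hr optical density reads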;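 note: z-score against mean and SD of all compound wells on the same plate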
S1P2 antag = antagonists of human S1P2 receptor | O95136 | cell-based S1P2 antagonist assay, inhibition at 5 uM | inhibition, % at 5 µM | 97,000 compounds, 0.21% hits; in the data active = inhibition above about 45%;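 note: CRE beta-lactamase reporter cells expressing human S1P2 stimulated with S1P; 0% = agonist at EC80 alone and 100% = agonist plus reference antagonist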
S1P2 agonist = activates the human S1P2 receptor; O95136; S1P2-expressing cell line, agonist reporter read-out; activation, % at 4.5 µM; 97,000 compounds, 0.46% hits; AID 729; in the data active = activation above about 16%;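 note: 0% = vehicle low control and 100% = maximal reference agonist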
GALR2 blocker = antagonists of human galanin receptor 2 (GALR2). O43603. 140,000 compounds, 0.39% hits. GALR2-expressing cells, antagonist mode. AID 828. inhibition, % at 4 µM;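 note: cells stimulated with galanin 1-16 at roughly its EC80; 0% = agonist challenge control and 100% = basal control without agonist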
Target sequence (O43603 whole entry, looked up): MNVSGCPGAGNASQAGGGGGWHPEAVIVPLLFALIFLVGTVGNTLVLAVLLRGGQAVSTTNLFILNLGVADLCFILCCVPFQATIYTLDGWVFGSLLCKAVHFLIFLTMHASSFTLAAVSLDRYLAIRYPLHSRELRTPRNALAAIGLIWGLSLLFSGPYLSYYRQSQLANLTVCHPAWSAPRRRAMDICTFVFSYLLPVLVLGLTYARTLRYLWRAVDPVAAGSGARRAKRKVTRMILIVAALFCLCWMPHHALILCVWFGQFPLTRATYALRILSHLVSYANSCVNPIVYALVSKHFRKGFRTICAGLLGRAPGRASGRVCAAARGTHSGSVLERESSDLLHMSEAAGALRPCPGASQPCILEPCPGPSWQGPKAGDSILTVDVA
GALR2 ag = GALR2 (human) receptor agonism. O43603. GALR2-expressing cells, agonist activation read-out. activation, % (test concentration not listed). 140,000 compounds, 0.48% hits; in the data active = activation above about 5%, passing the limit was not always enough;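 note: 0% = vehicle buffer wells and 100% = reference agonist at full effect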
sdo1 rescue conf = confirmation of growth rescue in SDO1-depleted yeast, bone marrow failure. shares compounds with sdo1 growth. S. cerevisiae JHY4D (SDO1-depleted) growth rescue, OD600, 30 h; hits give high values; efflux-deficient strain, SNQ2 and PDR5 mutated. OD recovery (concentration not given with the values). 440 compounds, 44% hits. AID 949;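 active = yeast growth recovered at 30 hours, either rising with dose fitted slope above 0.001 or with average optical density gain above 0.07, some results past the limit were not filed as active; inactive = growth falling with dose or no effect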;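 note: gain in OD600 from 0 h to 30 h averaged across all seven doses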
GALR2 ant conf = GALR2 (human) antagonism confirmed. shares compounds with GALR2 blocker. GALR2-expressing cells, antagonist mode, inhibition. inhibition, % at 4 µM. 480 compounds, 60% hits. AID 866;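 note: cells stimulated with galanin at about its EC80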
BLA inhib ctr = counter-screen for GALR2 antagonists: beta-lactamase reporter inhibitors; shares compounds with GALR2 blocker; 480 compounds, 36% hits; inhibition, % at 4.2 µM; CHO NFAT-BLA reporter, beta-lactamase FRET, thapsigargin-stimulated;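 active = inhibition above the mean inhibition across tested compounds plus 3 SD, cut at about 27% in these data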;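 note: 0% = 500 nM thapsigargin stimulated wells and 100% = unstimulated BSA only wells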
Numbers without * were called inactive; . = not tested or not shown. Cut-off read from the data, not from the text of the source, unless noted: active = inhibition above about 27%; inactive = the rest.

SMILES | FAK blocker | sdo1 growth | S1P2 antag | S1P2 agonist | GALR2 blocker | GALR2 ag | GALR2 ant conf | BLA inhib ctr | others
Cc1nonc1-c1nc(-c2nonc2N)n[nH]1 | -3 | 1.2 | -4 | -5 | -2 | -3 | . | .
OC1(c2ccc(F)cc2)CC2CCC(C1)N2Cc1nnnn1C1CCCC1 (stereo not given) | -2 | 0.27 | 1 | -4 | 3 | -1 | . | .
CC12CN3CC(C)(CN(C1)C31CCOCC1)C2=O | -1 | 0.71 | -4 | -4 | 16 | -3 | . | .
CC1CCC/C=C/C2CC(O)CC2C(O)/C=C/C(=O)O1 (stereo not given) | -2 | -0.34 | 4 | -1 | 46* | -1 | 62* | 18
COC(=O)C1CN(C#N)N(c2ccc(Cl)cc2)C12c1ccccc1-c1ccccc12 (stereo not given) | 1 | -2.1 | 79* | -15 | 78* | -3 | 87* | 92*
Nc1ccccc1N=Cc1c(O)n(CCC2=CCCCC2)c(=O)[nH]c1=O | -2 | 7.4* | 1 | -2 | 4 | -2 | . | . | sdo1 rescue conf=0.059
CCCCCCn1c(O)c(C(C)=NC)c(=O)[nH]c1=O | 0 | 0.7 | -19 | -2 | 0 | 0 | . | .
O=C(N/N=C/c1c(O)n(CCC2=CCCCC2)c(=O)[nH]c1=O)c1ccccc1 | . | 1 | . | . | -2 | -2 | . | .
Cc1nc2c(=O)n(C)c(=O)nc-2n(C)n1 | 68* | -1.7 | 96* | 10 | 100* | 5 | 100* | 100*
O=C(c1ccccc1)C(CN1CCCC1)c1ccccc1 (stereo not given) | . | -1.6 | . | . | 30* | 1 | 29* | 25
N=c1c[n+](CC23CC4CC(CC(C4)C2)C3)[n-]o1 | -2 | 0.81 | -7 | -3 | -6 | -1 | . | .
CC1(C)C[C@H]2C=C(C=O)[C@]3(C=O)C[C@]3(C)[C@H]2C1 | . | -2.6 | . | . | 55* | -2 | 92* | 99*
